Results filed as inconclusive are left out. Entries that show only a call come without a potency. A number with no mark means an inactive call. Calls of active or inactive are those of the source. Unless noted, the call rests on the fitted dose curve; in most records, active means well fitted curve in the direction sought with a large enough effect in the repeat runs; inconclusive means weak or mixed curves; inactive means no such curve, though single readings can be large; an effect the other way counts as inactive or inconclusive.
What was measured:
[1] = qHTS assay to identify small molecule agonists of the vitamin D receptor (VDR) signaling pathway - cell viability counter screen (AID 743224); further: nearly all actives have a fitted effect of over 50% in size
Outline: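 VDR-bla cells, 4 h after plating, exposed to compounds for 16 h at 37C; viability then read in the same wells as CellTiter-Glo luminescence after 30 min at room temperature, following the bla FRET read.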

[2] = qHTS assay to identify small molecule antagonists of the vitamin D receptor (VDR) signaling pathway - cell viability counter screen (AID 743225); further: nearly all actives have a fitted effect of over 50% in size
Outline: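 In this counter screen, VDR-bla HEK 293T cells receive test compound plus 3 nM final calcitriol for 16 h at 37C. Room-temperature steps of 2 h with the beta-lactamase substrate, then 30 min with CellTiter-Glo, precede the luminescence read.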

[3] = qHTS assay to identify small molecule agonists of the NFkB signaling pathway - cell viability counter screen (AID 1159515; calls by dose curve; further: nearly all actives have a fitted effect of over 55% in size)
Outline: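 NFkB-bla ME-180 cells, 2,000/well, plated overnight at 37 C; compound added for 5 hr at 37 C. Viability read in the same wells as the bla reporter, by CellTiter-Glo luminescence after 30 min at room temperature.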

[4] = qHTS assay to identify small molecule agonists of the endoplasmic reticulum stress response signaling pathway (AID 1159516; active means well fitted activation curve with a large enough effect in the signal ratio in the repeat runs, not every such curve was filed as active; the % refers to the signal ratio)
Outline: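 CellSensor ESRE-bla HeLa cells, 1,500 per well, plated overnight, then exposed to compounds for 5 hr at 37 C. Beta-lactamase reporter read with LiveBLAzer B/G FRET substrate after 2 hr at room temperature, 405 nm excitation, 460 and 530 nm emission.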

[5] = qHTS assay to identify small molecule agonists of the endoplasmic reticulum stress response signaling pathway - cell viability counter screen (AID 1159517; calls by dose curve;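 further: HeLa cells carrying an ER stress response element beta-lactamase reporter; nearly all actives have a fitted effect of over 50% in size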)
Outline: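 Cells, HeLa ESRE-bla; density, 1,500/well; dosing, 5 hr at 37 C, 5% CO2; readout, CellTiter-Glo luminescence after 30 min RT.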

[6] = qHTS assay to identify small molecule agonists of the AP-1 signaling pathway - cell viability counter screen (AID 1159525; calls by dose curve; further: nearly all actives have a fitted effect of over 55% in size)
Outline: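 Luminescent ATP readout (Cell Titer Glo, 30 min RT), normalised to DMSO and tetra n-octyl ammonium bromide controls. Cells were ME-180 AP-1-bla in 0.5% dialyzed FBS Opti-MEM, with a 5 h, 37 °C compound exposure.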

[7] = qHTS assay to identify small molecule agonists of the AP-1 signaling pathway (AID 1159526; calls by dose curve)
[8] = biological target: Retinoic acid receptor RXR-alpha (Homo sapiens) (UniProt P19793); assay: qHTS assay to identify small molecule agonists of the RXR signaling pathway (AID 1159527; calls by dose curve; further: nearly all actives have a fitted effect of over 35% in size)
Outline: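 Fluorescence ratio readout (460 vs 530 nm) from GeneBLAzer RXR-alpha HEK 293T cells after 16 hr compound treatment; cells seeded 5 hr beforehand in low-serum, charcoal-stripped medium.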

[9] = qHTS assay to identify small molecule agonists of the RXR signaling pathway - cell viability counter screen (AID 1159529);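 further: HEK 293T cells carrying an RXR-alpha UAS beta-lactamase reporter; nearly all actives have a fitted effect of over 50% in size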
Outline: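 Viability read-out for the RXR-alpha agonist qHTS: luminescent CellTiter-Glo signal after 30 min at RT. HEK 293T bla reporter cells, 2% charcoal-stripped FBS, 16 hr compound incubation; tetraoctyl ammonium bromide as cytotoxic control.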

[10] = qHTS assay to identify small molecule antagonists of the retinoid acid receptor (RAR) signaling pathway - cell viability counter screen (AID 1159551); further: nearly all actives have a fitted effect of over 35% in size
Outline: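 C3RL4 RARE-luciferase cells, 1,000/well, incubated overnight, then dosed with compound plus 1 uM retinol (final). After 6 hr at 37 C, viability read by CellTiter-Glo ATP luminescence following 30 min at room temperature.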

[11] = qHTS assay to identify small molecule antagonists of the retinoic acid receptor (RAR) signaling pathway (AID 1159552; further: nearly all actives have a fitted effect of over 50% in size)
Outline: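 Using a RARE-driven luciferase construct in C3RL4 cells, retinol at 1 uM final provided the agonist stimulus while compounds were co-applied. After 6 hours at 37 C, luminescence was recorded to flag inhibitors of retinol signaling.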

[12] = qHTS assay to identify small molecule agonists of the retinoic acid receptor (RAR) signaling pathway (AID 1159553); conditions: C3RL4 RARE luciferase reporter, agonist, 6 h; activation: at 73.3 µM (top of the series)
Outline: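 C3RL4 RARE-luciferase cells were seeded at 1,000/well and grown overnight at 37 C, then exposed to compounds for 6 hr at 37 C, 5% CO2. Luciferase reagent was added and luminescence was read after 30 min at room temperature.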

[13] = biological target: Luciferin 4-monooxygenase (Photinus pyralis) (UniProt P08659); assay: qHTS assay to identify small molecule inhibitors of firefly luciferase (AID 1224835); further: nearly all actives have a fitted effect of over 25% in size; further: potency means the concentration at half of the fitted maximal effect
Outline: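 Inhibition of purified Photinus luciferase is measured by luminescence. Substrate levels (D-luciferin, ATP) sit at their KM values. Each compound is tested in a concentration series.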

[14] = qHTS assay to identify small molecule agonists of the constitutive androstane receptor (CAR) signaling pathway - cell viability counter screen (AID 1224836); further: nearly all actives have a fitted effect of over 45% in size
Outline: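 Multiplexed viability check: HepG2-CYP2B6-hCAR cells, 15-point compound dosing, 0.75 uM PK11195 final, 23 h at 37 C, CellTiter-Fluor fluorescence.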

[15] = qHTS assay to identify small molecule antagonists of the constitutive androstane receptor (CAR) signaling pathway - cell viability counter screen (AID 1224837); further: nearly all actives have a fitted effect of over 45% in size
Outline: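 HepG2 cells stably carrying hCAR and CYP2B6-2.2kb reporter, stimulated with 50 nM CITCO and compounds at 15 concentrations for 23 h at 37 C. Viability measured by CellTiter-Fluor fluorescence.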

[16] = biological target: Nuclear receptor ROR-gamma (Homo sapiens) (UniProt P51449); assay: qHTS assay to identify small molecule antagonists of the retinoid-related orphan receptor gamma (ROR-gamma) signaling pathway (AID 1159521)
Outline: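 Screening format: cell-based luciferase reporter in CHO cells with doxycycline-inducible RORγ. Compound pre-exposure lasts 2 h, doxycycline is 1 uM final, induction runs 16 h at 37 C, and ONE-Glo luminescence is read.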

[17] = qHTS assay to identify small molecule antagonists of the estrogen related receptor (ERR) signaling pathway from Tox21 library - cell viability counter screen (AID 1224834); further: nearly all actives have a fitted effect of over 30% in size
Outline: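 ERR reporter cells, 2,000 per well, rested 6 h, then exposed to compound in DMSO for 17.5 hours at 37 C. Viability read as fluorescence after 30 min with CellTiter-Fluor.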

[18] = biological target: Nuclear receptor subfamily 1 group I member 3 (Homo sapiens) (UniProt Q14994); assay: qHTS assay to identify small molecule antagonists of the constitutive androstane receptor (CAR) signaling pathway (AID 1224838); further: nearly all actives have a fitted effect of over 40% in size
Outline: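 HepG2 cells stably carrying hCAR and a CYP2B6-2.2kb luciferase reporter, seeded 4 hrs before compound (15 concentrations). Stimulated with 50 nM CITCO for 24 hr at 37 C. ONE-Glo luminescence read after 30 min at room temperature.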

[19] = qHTS assay to identify small molecule antagonists of the retinoid-related orphan receptor gamma (ROR-gamma) signaling pathway - cell viability counter screen (AID 1159520); further: nearly all actives have a fitted effect of over 50% in size
Outline: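 Cytotoxicity was read from cellular ATP (CellTiter-Glo luminescence) after 16 hr at 37 C with 1 uM doxycycline induction. The inducer was added 2 hr after compound transfer to Tet-on ROR gamma CHO cells.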

Chain of Luciferin 4-monooxygenase (Photinus pyralis) (P08659 whole entry, looked up): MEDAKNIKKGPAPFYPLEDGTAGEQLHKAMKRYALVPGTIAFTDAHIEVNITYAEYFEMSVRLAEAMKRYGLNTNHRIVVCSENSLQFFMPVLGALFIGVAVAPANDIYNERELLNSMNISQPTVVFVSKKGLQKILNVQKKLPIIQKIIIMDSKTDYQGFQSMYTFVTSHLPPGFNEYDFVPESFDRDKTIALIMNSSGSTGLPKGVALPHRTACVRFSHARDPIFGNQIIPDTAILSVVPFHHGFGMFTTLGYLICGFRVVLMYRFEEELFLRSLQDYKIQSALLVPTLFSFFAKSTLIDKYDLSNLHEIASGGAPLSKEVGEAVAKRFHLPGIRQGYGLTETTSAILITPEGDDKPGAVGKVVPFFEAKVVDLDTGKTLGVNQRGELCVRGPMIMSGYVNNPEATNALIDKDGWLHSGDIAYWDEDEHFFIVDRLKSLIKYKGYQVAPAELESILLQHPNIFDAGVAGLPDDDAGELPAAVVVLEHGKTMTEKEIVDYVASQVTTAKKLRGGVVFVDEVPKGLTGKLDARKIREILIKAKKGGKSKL
Chain of Retinoic acid receptor RXR-alpha (Homo sapiens) (P19793 whole entry, looked up): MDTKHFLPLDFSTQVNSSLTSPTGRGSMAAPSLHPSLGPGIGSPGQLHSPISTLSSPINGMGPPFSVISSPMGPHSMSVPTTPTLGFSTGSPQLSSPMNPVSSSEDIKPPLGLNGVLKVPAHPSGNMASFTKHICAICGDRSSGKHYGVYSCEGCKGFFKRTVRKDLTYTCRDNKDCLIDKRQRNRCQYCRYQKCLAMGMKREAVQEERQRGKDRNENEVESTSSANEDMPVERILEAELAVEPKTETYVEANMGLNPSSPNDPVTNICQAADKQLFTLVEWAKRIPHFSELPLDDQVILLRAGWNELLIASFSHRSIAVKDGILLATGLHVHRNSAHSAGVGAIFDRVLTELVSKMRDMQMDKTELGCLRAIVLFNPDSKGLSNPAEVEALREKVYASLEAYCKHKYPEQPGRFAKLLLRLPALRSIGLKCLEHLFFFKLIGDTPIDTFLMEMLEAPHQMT
Chain of Nuclear receptor subfamily 1 group I member 3 (Homo sapiens) (Q14994 whole entry, looked up): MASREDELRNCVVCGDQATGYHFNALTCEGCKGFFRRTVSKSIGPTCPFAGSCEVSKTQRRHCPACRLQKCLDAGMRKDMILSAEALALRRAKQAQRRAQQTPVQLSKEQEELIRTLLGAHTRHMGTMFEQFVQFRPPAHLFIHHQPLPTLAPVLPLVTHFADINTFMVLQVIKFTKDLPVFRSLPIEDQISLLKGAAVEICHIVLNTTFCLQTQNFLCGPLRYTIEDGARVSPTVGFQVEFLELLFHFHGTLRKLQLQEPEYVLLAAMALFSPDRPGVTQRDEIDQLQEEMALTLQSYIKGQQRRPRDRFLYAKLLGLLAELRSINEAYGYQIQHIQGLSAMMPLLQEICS

Structure (SMILES) | outcome [1] | outcome [2] | outcome [3] | outcome [4] | outcome [5] | outcome [6] | outcome [7] | Potency [8] | outcome [9] | outcome [10] | Potency [11] | Potency [12] | Potency [13] | outcome [14] | Potency [15] | outcome [16] | Potency [17] | Potency [18] | outcome [19]
NC(=O)NC(=O)Cc1ccccc1 | inactive | inactive | inactive | inactive | inactive | inactive | inactive | inactive | inactive | inactive | inactive | inactive | inactive | inactive | inactive |  |  |  | 
CC(C)=CC(C)(C)C | inactive |  | inactive | inactive | inactive | inactive | inactive | inactive | inactive | inactive | inactive | inactive | inactive | inactive |  | inactive | inactive |  | 
CC(Cl)COP(=O)(OCC(C)Cl)OCC(C)Cl (stereo not given) | inactive | inactive | inactive | inactive | inactive | inactive | inactive | inactive | inactive | inactive | inactive | inactive | inactive | inactive | inactive | inactive | inactive | inactive | 
C[C@H](CCC(=O)NCC(=O)O)[C@H]1CC[C@H]2[C@@H]3[C@H](O)C[C@@H]4C[C@H](O)CC[C@]4(C)[C@H]3C[C@H](O)[C@]12C | inactive |  | inactive | inactive | inactive | inactive | inactive | inactive | inactive | inactive | inactive | inactive | inactive |  |  | inactive | inactive |  | inactive
CCCCCCCCCCCCCCCCCCN(C)C |  |  | inactive | inactive |  | inactive | inactive | inactive | inactive | inactive | inactive | inactive | inactive | inactive | inactive | inactive | inactive |  | inactive
CCOC(=O)CC(CC(=O)OCC)(OC(C)=O)C(=O)OCC | inactive | inactive | inactive | inactive | inactive | inactive | inactive | inactive | inactive | inactive | inactive | inactive | inactive | inactive | inactive | inactive | inactive | inactive | 
CC(=O)/C=C/c1ccco1 |  | inactive | inactive | inactive | inactive | inactive | inactive | inactive |  | inactive | inactive | inactive | inactive | inactive | inactive | inactive | inactive |  | inactive
CCC(C)(CCC(C)C)C(=O)[O-].CCC(C)(CCC(C)C)C(=O)[O-].[Zn+2] (stereo not given) | inactive | inactive | inactive | inactive |  | inactive | inactive | inactive | inactive | inactive | inactive | inactive | 25.2 µM (active) | inactive | inactive | inactive | inactive |  | inactive
CCC(=O)OCCC(C)CCC=C(C)C (stereo not given) |  | inactive | inactive | inactive |  | inactive | inactive | inactive | inactive | inactive | inactive | inactive | inactive | inactive | inactive | inactive | inactive | inactive | inactive
CCC(C)(C)C1CCC(=O)CC1 | inactive | inactive | inactive | inactive | inactive | inactive | inactive | inactive |  | inactive | inactive | inactive | inactive | inactive | inactive | inactive | inactive |  | inactive
CC(=O)OCC(=O)[C@@]1(O)[C@H](OC(C)=O)C[C@H]2[C@@H]3CCC4=CC(=O)C=C[C@]4(C)[C@@]3(F)[C@@H](O)C[C@@]21C |  | inactive | inactive | inactive | inactive | inactive | inactive | inactive | inactive | inactive | inactive | inactive | inactive | inactive |  | inactive | inactive | inactive | inactive

From PubChem BioAssay (Tox21)
